The campaign covered roughly 420,000 compounds. About 64,000 (15%) were called active. Not shown: some 27% with an inconclusive outcome. These entries were drawn from the full list. Unmarked numbers belong to inactive results. Calls come from the whole dose curve; as a rule, active = well fitted inhibition curve with a large enough effect; inconclusive = small, poorly fitted or top-dose-only effect; inactive = flat fitted curve, though single readings scatter.
% is set by controls: 0 for no effect and ±100 for the full control effect; potency is the fitted concentration of half-maximal effect.

The assay is described as follows: qHTS for Inhibitors of human tyrosyl-DNA phosphodiesterase 1 (TDP1): qHTS in cells in absence of CPT. Note: nearly all actives have a fitted effect of over 55% in size. The conditions noted are these: DT40 Tdp1-/- hTDP1 cells, no CPT, ATP luminescence, 48 h; activity change, negative = growth inhibition: at 46.2 µM (top of the series). The procedure, abridged: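 Readout: luminescence from CellTiter-Glo after 30 min in the dark at RT. Cells: DT40 Tdp1-/- with stable hTDP1, 400/well. Exposure: compounds alone, ≥48 hr, 37 °C.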
Background: qHTS replaces the single test concentration by a dilution series.
On to `O=C1CSC(=S)N1c1ccc(Cl)c(Cl)c1`, for which the “activity change, negative = growth inhibition” value is -2.25%.
Consider `COc1ccc(CCn2c(NCCCN3CCOCC3)nc3c2c(=O)[nH]c(=O)n3C)cc1`, for which the “activity change, negative = growth inhibition” value was -9.49%.
Still for that read-out and setting: for `CC(CN1CCOCC1)OC(=O)c1ccc(Cl)cc1Cl` (stereo unspecified) the value was -0.492%.
Take `O=S(=O)(Cc1nnnn1-c1ccc(Br)cc1)c1ccc(F)cc1`: the “activity change, negative = growth inhibition” value is -15.1%.
On to `COc1cnc(-c2ccccn2)nc1Oc1ccc(C(C)(C)C)cc1`, for which the Potency is 4.61 µM (active).
Regarding `COc1ccc(Cl)cc1NC(=O)CN(C)C(=O)c1cc2ccccc2cc1OC`, the Potency was 18.4 µM (active).
Regarding `CCC(C)NC(=O)C1CCCN(C(=O)NC2CCCCC2)C1` (stereo unspecified), the “activity change, negative = growth inhibition” value is 0.165%.
Take `COC(=O)c1ccc2nc(-c3ccccc3)c(Cc3ccc(OC)cc3C)n2c1`: the Potency is 23.1 µM (active).
For the compound `O=C(NCC1CCCO1)c1cc2c(s1)CCCC2` (stereo unspecified), the “activity change, negative = growth inhibition” value is 6.28%.
For `COc1ccc(CNS(=O)(=O)c2ccc(NC(=O)N3CCCCC3)cc2)cc1`, the Potency was 20.6 µM (active).
For `CCOc1nc(-c2ccc(OC)cc2)ccc1-c1noc(-c2cc(OC)c(OC)c(OC)c2)n1`, the Potency was 3.66 µM (active).
In the case of `O=C(CSc1nc2ccccc2nc1Cc1ccccc1)N1CCCCC1`, the Potency is 18.4 µM (active).
As for `CN1/C(=C\C=C2\N=C(c3ccc(F)cc3)OC2=O)C(C)(C)c2ccccc21`, the Potency was 23.1 µM (active).
The same measure, in the same setting: for `O=c1c2c(nc3cc(-c4cccc(Cl)c4)[nH]n13)CCCC2` the value was 20.6 µM (active).
With `CCS(=O)(=O)N1Cc2ccccc2CC1C(=O)Nc1ccc(OC)cc1OC` (stereo unspecified), the “activity change, negative = growth inhibition” value was -20.6%.
The same measure, in the same setting: to `CSc1ccccc1C(=O)NCc1ccccc1` belongs 0.357%.
Turning to `CCOc1ccccc1CNS(=O)(=O)c1cc(-c2cc(C)no2)ccc1C`, the “activity change, negative = growth inhibition” value was -4.87%.
With `COC(=O)Cc1csc(/N=C/c2c(O)n(-c3cccc(C(F)(F)F)c3)c(=O)c3ccccc23)n1`, the Potency was 16.4 µM (active).
As for `O=C(CCC(=O)c1ccccc1)NCc1cccc(C(F)(F)F)c1`, the “activity change, negative = growth inhibition” value is -9.59%.
As for `CC1CN(CCOc2ccccc2[N+](=O)[O-])CC(C)O1` (stereo unspecified), the “activity change, negative = growth inhibition” value was -23.7%.
Same read-out and setting: to `Cc1ccc(Cl)cc1NC(=O)NC1COc2ccccc2C1` (stereo unspecified) belongs 3.25%.
For the compound `CCc1ccc(S(=O)(=O)Nc2cc3c(cc2N2CCCCC2)n(C)c(=O)c(=O)n3C)cc1`, the “activity change, negative = growth inhibition” value is -11.4%.
On to `CC(=O)N1CCc2cc(Br)cc(S(=O)(=O)CCC(=O)Nc3c(C)n(C)n(-c4ccccc4)c3=O)c21`, for which the “activity change, negative = growth inhibition” value is -7.36%.
Still for that read-out and setting: for `CCc1nnc(NC(=O)c2c(O)c3c([nH]c2=O)CCCC3)s1` the value was -24.8%; for `CCOc1ccc(S(=O)(=O)NCCSc2ccccc2)cc1`, 2.24%.
The same measure, in the same setting: to `O=C(CC1NCCNC1=O)Nc1cc(Cl)cc(Cl)c1` (stereo unspecified) belongs -2.46%.
Still for that read-out and setting: for `COc1ccc(CN2CCCC(CNC(=O)c3ccc(F)cc3)C2)cc1OC` (stereo unspecified) the value was -13.6%; for `CCc1nc2ccc(C(=O)N(C)Cc3ccco3)cn2c1N(C)C(=O)Cc1ccccc1`, -17%.
On to `CC1(C)CC(=O)c2sc(N)nc2C1`, for which the “activity change, negative = growth inhibition” value is 3.79%.
Still for that read-out and setting: to `Cc1cc(=O)[nH]c(SCc2cc(Cl)ccc2OC(F)F)n1` belongs -17.1%; to `C[C@H](NC(=O)c1nc[nH]c1C(=O)NCC(=O)OC(C)(C)C)C(=O)OCc1ccccc1`, -28.9%; to `Cc1ccc(OCc2cc(C(=O)N(C)CCc3ccccc3)no2)cc1C`, -19%.
Same read-out and setting: for `CC(=O)Nc1cccc(C(=O)OCN2C(=O)c3ccccc3C2=O)c1` the value was 9.39%.
Same read-out and setting: to `CC(=O)c1ccc(OC(=O)N2CCOCC2)cc1` belongs -11.9%.
As for `CCOC(=O)Cc1csc(SCC(=O)Nc2ccc(C)cc2F)n1`, the Potency is 14.6 µM (active).
As to `CN(C)C1CN(Cc2cn(Cc3ccccc3)nn2)S(=O)(=O)C1` (stereo unspecified), the “activity change, negative = growth inhibition” value was -19.1%.
Still for that read-out and setting: to `Cc1ccc(C(CC(=O)O)Nc2nc(N3CCCCC3)nc(N3CCCCC3)n2)cc1` (stereo unspecified) belongs -18.1%; to `Cc1cccc(C(=O)NNC(=O)c2cccc([N+](=O)[O-])c2)c1`, 5.26%.
Still for that read-out and setting: for `COc1cccc(C(=O)NC2=NC(c3ccc(N(C)C)cc3)CC(=O)N2)c1` (stereo unspecified) the value was -24.2%.
In the case of `CC(C)c1nc(CNC(=O)CC2C(=O)NCCN2Cc2ccoc2)cs1` (stereo unspecified), the “activity change, negative = growth inhibition” value was -1.5%.
For `CCC(=O)c1ccc(OCC(O)Cn2nc(C)c(C(C)=O)c2C)cc1` (stereo unspecified), the “activity change, negative = growth inhibition” value was -0.93%.
In the case of `CC(=O)NC(C)(C)C1CC=C(C)/C(=N\O)C1` (stereo unspecified), the “activity change, negative = growth inhibition” value was 7.54%.
Still for that read-out and setting: to `CCOC(=O)c1sc(NC(=O)COc2ncnc3ccccc23)c(C(=O)OCC)c1C` belongs -28%; to `O=C(CNS(=O)(=O)c1ccc(Br)s1)N1CCN(C(=O)c2ccco2)CC1`, -15.3%; to `O=C(c1ccc2c(c1)OCO2)N1CCN(C(=O)c2ccco2)CC1`, 2.81%.
The same measure, in the same setting: to `Cc1ccc(C(=O)N/C(=C\c2cn(C)c3ccccc23)C(=O)N2CCN(C)CC2)cc1` belongs 11.5%; to `N#Cc1ccccc1NC(=O)c1ccc2c(c1)OCO2`, -7.95%; to `C=CCNC(=O)CCCOc1cccc(C)c1`, -0.741%.
Same read-out and setting: to `CN(CCOc1ccccc1)Cc1nc2cc(Cl)ccc2c(=O)[nH]1` belongs 0.203%.
Take `COc1ccccc1OCC(=O)Nc1ccccc1C(=O)NC1CC1`: the “activity change, negative = growth inhibition” value was -5.65%.
On the same count and under the same terms, to `Cc1cc(C)cc(OCC(=O)O/N=C(\N)Cc2ccc([N+](=O)[O-])cc2)c1` belongs 0.454%.

The values above are taken from PubChem BioAssay AID686978 (National Center for Advancing Translational Sciences (NCATS), 2013).
